# Reference: PubChem BioAssay (NCI)
# Compounds without any hit were thinned out: in the full panel of roughly 83,000, 20% have a hit.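 In brief: 96-well plates, 48 h treatment, single concentration, percent growth endpoint.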 Unmarked numbers belong to inactive results. Activity calls are given as the source filed them. Rule for the calls: active = growth percent below 10; inactive = the rest.
# How the values were obtained:
# Experiment in all cases: NCI-60 one-dose screen, 48 h (100 = growth as untreated, 0 = no growth, -100 = all killed)
# Conditions in all cases: 10 µM unless noted
# SK-MEL-2 melanoma = test system: SK-MEL-2 melanoma
# EKVX NSCLC = test system: EKVX NSCLC
# SN12C renal = test system: SN12C renal
# UO-31 renal = test system: UO-31 renal
# TK-10 renal = test system: TK-10 renal
# ACHN renal = test system: ACHN renal
# CAKI-1 renal = test system: CAKI-1 renal
# A498 renal = test system: A498 renal
# CCRF-CEM leukemia = test system: CCRF-CEM leukemia
# MOLT-4 leukemia = test system: MOLT-4 leukemia
# SR leukemia = test system: SR leukemia
# RPMI-8226 leukemia = test system: RPMI-8226 leukemia
# OVCAR-8 ovarian = test system: OVCAR-8 ovarian
# OVCAR-5 ovarian = test system: OVCAR-5 ovarian
# OVCAR-4 ovarian = test system: OVCAR-4 ovarian
# SK-OV-3 ovarian = test system: SK-OV-3 ovarian
# IGROV1 ovarian = test system: IGROV1 ovarian
# OVCAR-3 ovarian = test system: OVCAR-3 ovarian
# HS 578T breast = test system: HS 578T breast
# NCI/ADR-RES ovarian = test system: NCI/ADR-RES ovarian
SMILES,growth (SK-MEL-2 melanoma),growth (EKVX NSCLC),growth (SN12C renal),growth (UO-31 renal),growth (TK-10 renal),growth (ACHN renal),growth (CAKI-1 renal),growth (A498 renal),growth (CCRF-CEM leukemia),growth (MOLT-4 leukemia),growth (SR leukemia),growth (RPMI-8226 leukemia),growth (OVCAR-8 ovarian),growth (OVCAR-5 ovarian),growth (OVCAR-4 ovarian),growth (SK-OV-3 ovarian),growth (IGROV1 ovarian),growth (OVCAR-3 ovarian),growth (HS 578T breast),growth (NCI/ADR-RES ovarian)
COc1ccc(NS(=O)(=O)c2ccc(C)cc2)c([N+](=O)[O-])c1,110%,101%,88.2%,86.3%,99.7%,95.4%,98.2%,80%,97%,96.3%,100%,96.7%,104%,106%,115%,105%,102%,106%,95.7%,95.9%
C/C(=C(/c1ccccc1)c1ccc(OCC(O)CNCCN2CCOCC2)cc1)c1ccccc1 (stereo not drawn),94.9%,82.8%,76.1%,69.2%,73.5%,81.4%,67.9%,79.9%,56.5%,41%,0.691% (active),20.4%,78.2%,76.2%,70.3%,95.4%,63.3%,77.9%,70.5%,80.2%
CC(C)(C)CC(C)(C)Nc1c(-c2ccc(C(F)(F)F)cc2)nc2cnccn12,91%,79.4%,86.1%,64.1%,102%,87%,75.4%,83.8%,85.8%,68.5%,59.8%,62.9%,89.2%,102%,79.4%,82.7%,67.4%,84.8%,102%,81.9%
CCN(CC)CCSCCCNc1c(C)cnc2cc(Cl)ccc12,143%,87.4%,82.7%,54.9%,118%,94.6%,90.5%,71.4%,80.6%,70.4%,30.9%,83%,93.2%,98.4%,86%,108%,85.4%,82.5%,102%,–
COc1cc(-c2nc3occn3c2-c2ccnc(NCCNS(=O)(=O)c3ccc(Cl)cc3)n2)ccc1F,71.9%,78.1%,71.5%,36.4%,89%,77.7%,60.9%,62.3%,60.9%,54%,71.9%,48.8%,85.4%,118%,78.6%,67.3%,64.6%,114%,77.8%,82.2%
S=c1[nH]cccc1-c1nnc2n1Nc1nc3ccccc3cc1CS2,104%,97.1%,98.8%,70.2%,105%,93.3%,82.8%,111%,105%,104%,95.7%,99.2%,98%,96%,101%,82.1%,90.7%,105%,96.4%,98.2%
Cc1ccc(C2CC(c3cccc(Nc4ccncc4)c3)=NN2c2ccc(Cl)cc2)cc1 (stereo not drawn),-74.8% (active),-85.1% (active),-95.8% (active),-99.4% (active),-80.9% (active),-100% (active),-94.7% (active),-93.8% (active),-30.8% (active),-32.8% (active),-12.4% (active),-46% (active),-35% (active),-100% (active),-83.2% (active),-92.3% (active),-92.7% (active),-91.1% (active),-55.9% (active),-63% (active)
NC(=O)C1(N2CCCCC2)CCN(CCCC(=O)c2ccc(F)cc2)CC1,13.9%,59.2%,43.3%,88.9%,88.2%,90.9%,91.7%,32.8%,0.142% (active),26.8%,11.4%,29.5%,51.1%,72.7%,59.8%,30.8%,62.6%,-14.7% (active),-2.41% (active),100%
CC(C)[N+](C)(CCOC(COc1ccccc1)COc1ccccc1)C(C)C,87.1%,79.1%,64.8%,88.8%,94.1%,105%,105%,60%,87.7%,98.2%,91.5%,49.3%,104%,104%,78.6%,105%,76.6%,75.4%,105%,107%
CCN(CC)CCOC(COc1cc(C)cc(C)c1)COc1cc(C)cc(C)c1,86.7%,53%,28.8%,31.6%,48%,46.2%,40.1%,28.4%,14.5%,13.5%,-20.8% (active),0.427% (active),58.6%,55.6%,50.9%,67.1%,12.6%,58.4%,61.6%,41.5%
COc1cccc(CCC(=O)c2cc3c(N)c(C(=O)Nc4ccccc4)sc3nc2C)c1,42.3%,45.4%,35%,34.8%,70.9%,56.3%,28.4%,9.88% (active),29.7%,22.2%,16.2%,43.8%,60.2%,48.6%,53.9%,56.8%,34%,18%,21.5%,12.2%
C[C@]12CCc3nc(Nc4cccc(O)c4)sc3C1=CC[C@@H]1[C@@H]2CC[C@]2(C)/C(=N\NC(N)=S)CC[C@@H]12,40.8%,65.9%,30.7%,-37.1% (active),20.1%,-54.1% (active),36.4%,97.5%,1.64% (active),5.41% (active),8.77% (active),-22.2% (active),30.5%,58.8%,39%,29.9%,-35.5% (active),-54% (active),-0.0546% (active),47.8%
COc1ccc(NC(=O)c2sc3nc(C)c(C(O)c4ccc(OC)cc4)cc3c2N)cc1 (stereo not drawn),45.6%,47.9%,33%,20.6%,60.7%,36.3%,30.4%,12.6%,21.7%,15.8%,4.21% (active),39.8%,20.4%,50.6%,50.4%,38.5%,29.1%,16.7%,20.1%,–
O=C(Nc1ccc2ncnc(Nc3ccc(Oc4cccc(F)c4)c(Cl)c3)c2c1)c1ccc(CNCCO)cc1,94.2%,47.9%,48.6%,73.9%,57.1%,28.8%,55.4%,71.6%,-19.9% (active),-0.727% (active),5.98% (active),6.61% (active),31.5%,78.1%,7.6% (active),29.5%,9.12% (active),45.7%,51.3%,76.9%
COc1ccccc1N1CCN(C(=O)c2ccc3nc(NC(=O)c4ccc(NCCc5ccccc5)c([N+](=O)[O-])c4)sc3c2)CC1,93.4%,89%,77.2%,60.1%,110%,90.6%,73.4%,79.6%,77.6%,95.4%,3.74% (active),92.3%,81.6%,93.6%,2.92% (active),92.4%,91.8%,70.3%,48.5%,89.6%
